Laboratory results reported in PubChem BioAssay.
The source made the active and inactive calls.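 The calls were made as follows, unless noted: active = compounds lowering colon cancer cell viability after pretreatment blocking the GSK3B kinase; inactive = the rest.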

Experiments:
[1] = Wnt pathway potentiators raising nuclear beta-catenin – imaging, WNT3A-conditioned medium, mouse C2C12, NPC library, primary screen (AID 1117326; in the data active = nuclear beta-catenin stimulation mostly above about 4.2%, no sharp cut-off; inactive = mostly below about 10%; also: reference of the scale not given here); conditions: stronger effect = higher value
[2] = stimulators of insulin release from INS-1E, primary screen, cell-based, 5 mM glucose, NPC library (AID 1117329;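 active = compound raises insulin release from rat beta cells at 5 mM glucose, no numeric limit stated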; also: reference of the scale not given here); conditions: rat INS-1E insulin secretion, at 10 µM, stronger effect = higher value
[3] = growth inhibition of GSK3B-pretreated HCT116 cells – cell-based, CellTiter-Glo, 0.2 to 20 µM (AID 1117336); conditions: HCT116 viability after GSK3B inhibitor, at 20 µM, stronger effect = higher value
[4] = inhibition of endothelial tube formation, primary screen, imaging, VEGF stimulated, CD31 staining, tube area, NPC library (AID 1117340;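 active = compound that reduces growth-factor-driven endothelial tube area in a mixed cell culture, no cutoff stated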); conditions: VEGF-stimulated ADSC/ECFC co-culture, at 10 µM, stronger effect = higher value
[5] = GLP1 release stimulators, primary, NCI-H716, NPC library (AID 1117341;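 active = compound raises GLP1 secretion from the human gut endocrine cells, with no numeric limit stated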; also: reference of the scale not given here); conditions: NCI-H716 cells, at 10 µM, stronger effect = higher value
[6] = HCT116 colon cancer cell growth inhibition, primary screen, CellTiter-Glo luminescence, NPC library (AID 1117342;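 active = compounds that lower survival of HCT116 colon cancer cells in the luminescence readout, no numeric limit stated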); conditions: at 20 µM (top of the series)
[7] = reduced SW480 viability measured with CellTiter-Glo, NPC library, primary (AID 1117343;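 active = compounds that lower viability of the colon cancer cells in the luminescence readout, with no numeric limit stated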); conditions: CellTiter-Glo luminescence; at 20 µM (top of the series)
[8] = NPC library primary testing for decreased DLD-1 cell viability via CellTiter-Glo (AID 1117346;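 active = compounds that lower survival of DLD-1 colon cancer cells in the luminescence readout, no cutoff given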); conditions: DLD-1 viability, CellTiter-Glo luminescence; at 20 µM (top of the series)

CC(C)(C)c1nnc(NS(=O)(=O)c2ccc(N)cc2)s1
active: viability decrease (inhibition) [7] 54.4%
inactive: nuclear beta-catenin stimulation ([1]; at 10 µM) 0.1% | insulin secretion stimulation [2] 3.45% | viability decrease [3] 7.2% | tube area decrease [4] -5.2% | GLP1 secretion stimulation [5] 0.7% | inhibition of viability [6] -2.9% | viability decrease (inhibition) [8] -5.4%
-1.2%: nuclear beta-catenin stimulation ([1]; stimulation, at 2 µM)

O=C1CC(c2ccc(Cl)cc2)CC(=O)N1
-2.3%: nuclear beta-catenin stimulation ([1]; stimulation, at 2 µM)
inactive: nuclear beta-catenin stimulation ([1]; at 10 µM) -1.1% | insulin secretion stimulation [2] 1.8% | viability decrease [3] 2.1% | GLP1 secretion stimulation [5] 3.8% | inhibition of viability [6] 20.4% | viability decrease (inhibition) [7] -4.9% | viability decrease (inhibition) [8] 6.7%
active: tube area decrease [4] -4.2%

O=C(O)c1[nH]n(-c2ccc(S(=O)(=O)O)cc2)c(=O)c1N=Nc1ccc(S(=O)(=O)O)cc1
inactive: nuclear beta-catenin stimulation ([1]; at 10 µM) 1.7% | insulin secretion stimulation [2] 2.7% | viability decrease [3] -3.9% | tube area decrease [4] -8.4% | GLP1 secretion stimulation [5] -3% | inhibition of viability [6] 4.2% | viability decrease (inhibition) [7] -14% | viability decrease (inhibition) [8] 6.5%
-1.1%: nuclear beta-catenin stimulation ([1]; stimulation, at 2 µM)

CC(C)[N+](C)(C)CC(O)COc1cccc2ccccc12 (stereo unspecified)
-0.7%: nuclear beta-catenin stimulation ([1]; stimulation, at 2 µM)
inactive: nuclear beta-catenin stimulation ([1]; at 10 µM) -2.3% | insulin secretion stimulation [2] 2.4% | viability decrease [3] 7.2% | tube area decrease [4] -21% | GLP1 secretion stimulation [5] 3% | inhibition of viability [6] 34.1% | viability decrease (inhibition) [7] -0.7% | viability decrease (inhibition) [8] 5.7%

Cc1onc(-c2ccccc2Cl)c1C(=O)Cl
inactive: nuclear beta-catenin stimulation ([1]; at 10 µM) -1.6% | insulin secretion stimulation [2] 0.3% | viability decrease [3] -16.4% | tube area decrease [4] 0.4% | GLP1 secretion stimulation [5] 0.1% | inhibition of viability [6] 0.4% | viability decrease (inhibition) [7] 26.4% | viability decrease (inhibition) [8] 14.3%
-0.5%: nuclear beta-catenin stimulation ([1]; stimulation, at 2 µM)

CC(C)[C@H]1CC[C@H](C)C[C@H]1O
active: viability decrease (inhibition) [8] 5.7%
inactive: nuclear beta-catenin stimulation ([1]; at 10 µM) -2.2% | insulin secretion stimulation [2] 2.4% | viability decrease [3] 2% | tube area decrease [4] -11.4% | GLP1 secretion stimulation [5] 7.7% | inhibition of viability [6] 8.8% | viability decrease (inhibition) [7] 17.2%
-0.8%: nuclear beta-catenin stimulation ([1]; stimulation, at 2 µM)

COc1ccccc1N1CCN(CC(O)COc2cc(OC)c(OC)c(OC)c2)CC1 (stereo unspecified)
0.4%: nuclear beta-catenin stimulation ([1]; stimulation, at 2 µM)
inactive: nuclear beta-catenin stimulation ([1]; at 10 µM) 0.2% | insulin secretion stimulation [2] 1.5% | viability decrease [3] 16.1% | GLP1 secretion stimulation [5] 4.5% | inhibition of viability [6] 20.9% | viability decrease (inhibition) [7] -2.1% | viability decrease (inhibition) [8] 8.5%
active: tube area decrease [4] 56.8%

CCCCC(O)/C=C(C)/C=C/C=C/C(=O)N1CCCC1=O (stereo unspecified)
-0.4%: nuclear beta-catenin stimulation ([1]; stimulation, at 2 µM)
active: viability decrease (inhibition) [7] 59.3%
inactive: nuclear beta-catenin stimulation ([1]; at 10 µM) -1% | insulin secretion stimulation [2] 0.3% | viability decrease [3] 1.6% | tube area decrease [4] 17.5% | GLP1 secretion stimulation [5] 1.3% | inhibition of viability [6] 37.5% | viability decrease (inhibition) [8] -19.2%

O=P(O)(O)C(Sc1ccc(Cl)cc1)P(=O)(O)O
1.6%: nuclear beta-catenin stimulation ([1]; stimulation, at 2 µM)
inactive: nuclear beta-catenin stimulation ([1]; at 10 µM) 1.7% | insulin secretion stimulation [2] 3.9% | viability decrease [3] -2.7% | tube area decrease [4] 1% | GLP1 secretion stimulation [5] -2.7% | inhibition of viability [6] 4.3% | viability decrease (inhibition) [7] 2.6% | viability decrease (inhibition) [8] 2%

COc1ccc(C(=O)N2CCN(CC(=O)N3CCOCC3)CC2)cc1
5.2%: nuclear beta-catenin stimulation ([1]; stimulation, at 2 µM)
inactive: nuclear beta-catenin stimulation ([1]; at 10 µM) 0.8% | insulin secretion stimulation [2] 3.1% | viability decrease [3] 6.4% | tube area decrease [4] 2.1% | GLP1 secretion stimulation [5] 0.6% | inhibition of viability [6] 4.3% | viability decrease (inhibition) [7] -11.3% | viability decrease (inhibition) [8] 3.3%

CC1(C)S[C@@H]2[C@H](NC(=O)C(c3ccccc3)S(=O)(=O)O)C(=O)N2[C@H]1C(=O)O (stereo partly specified)
1.4%: nuclear beta-catenin stimulation ([1]; stimulation, at 2 µM)
inactive: nuclear beta-catenin stimulation ([1]; at 10 µM) 1.3% | insulin secretion stimulation [2] -0.05% | viability decrease [3] 5.8% | tube area decrease [4] -2.3% | GLP1 secretion stimulation [5] 3.6% | inhibition of viability [6] 1.3% | viability decrease (inhibition) [7] -0.2% | viability decrease (inhibition) [8] -1.8%

Clc1ccccc1-c1nc(-c2ccncc2)no1
0.5%: nuclear beta-catenin stimulation ([1]; stimulation, at 2 µM)
inactive: nuclear beta-catenin stimulation ([1]; at 10 µM) -0.3% | insulin secretion stimulation [2] -2.3% | viability decrease [3] 3.6% | tube area decrease [4] 23.5% | GLP1 secretion stimulation [5] -2.9% | inhibition of viability [6] 18.1% | viability decrease (inhibition) [7] 8.4% | viability decrease (inhibition) [8] -2.9%

Cc1cccc(C)c1NC(=O)c1cc(S(N)(=O)=O)c(Cl)cc1O
0.7%: nuclear beta-catenin stimulation ([1]; stimulation, at 2 µM)
inactive: nuclear beta-catenin stimulation ([1]; at 10 µM) -1.8% | insulin secretion stimulation [2] -1.9% | viability decrease [3] -8.6% | tube area decrease [4] -2.4% | GLP1 secretion stimulation [5] -2.3% | inhibition of viability [6] -3.4% | viability decrease (inhibition) [7] 3.4% | viability decrease (inhibition) [8] -5.4%

CCCCCCCCCCCCCC(=O)OC(C)C
inactive: nuclear beta-catenin stimulation ([1]; at 10 µM) 1.2% | insulin secretion stimulation [2] 0.9% | viability decrease [3] -8.2% | tube area decrease [4] -9.5% | GLP1 secretion stimulation [5] -0.1% | inhibition of viability [6] 8.25% | viability decrease (inhibition) [7] 7.7% | viability decrease (inhibition) [8] 24.3%
-0.6%: nuclear beta-catenin stimulation ([1]; stimulation, at 2 µM)
